Bioassay records as filed in PubChem.
ADAM17 inh – ADAM17 inhibition, QFRET primary screen; inhibition, % at 6.95 µM; AID 720648; actives 0.83% (n = 370,000); recombinant ADAM17, EDANS/DABCYL FRET peptide cleavage; P78536;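 active = inhibition above the mean of compounds lying between control limits plus 3 SD, set per campaign, cut at about 8.5% in these data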
ADAM10 inh – ADAM10 inhibition, QFRET primary screen; O14672; recombinant ADAM10, EDANS/DABCYL FRET peptide cleavage, 3 h; inhibition, % at 7 µM; actives 0.62% (n = 370,000);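 active = inhibition above a per-campaign cutoff equal to the mean of compounds falling between control-based bounds plus 3 SD, cut at about 20% in these data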
PLC-beta3 inh – PLC-beta3 (human) inhibition, primary screen; Purified PLC-beta3, fluorogenic substrate, fluorescence; inhibition, % at 12.2 µM; actives 0.18% (n = 370,000); in the data active = inhibition above about 11%
PLCg1 inh – inhibitors of human phospholipase C gamma1; purified PLC-gamma1, fluorogenic substrate, fluorescence; inhibition, % at 12.2 µM; actives 0.84% (n = 370,000); AID 720700; in the data active = inhibition above about 9.5%
proKLK7 act – proKLK7 (human) activation, primary screen | actives 0.9% (n = 370,000) | activation, % at 7 µM | purified proKLK7, EDANS-DABCYL substrate fluorescence; 100% is mature enzyme control, 0% vehicle | P49862;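 active = activation above the mean of all tested compounds plus 3 SD, computed per campaign excluding outliers beyond control limits, cut at about 13% in these data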
Target sequence (P49862 whole entry, looked up): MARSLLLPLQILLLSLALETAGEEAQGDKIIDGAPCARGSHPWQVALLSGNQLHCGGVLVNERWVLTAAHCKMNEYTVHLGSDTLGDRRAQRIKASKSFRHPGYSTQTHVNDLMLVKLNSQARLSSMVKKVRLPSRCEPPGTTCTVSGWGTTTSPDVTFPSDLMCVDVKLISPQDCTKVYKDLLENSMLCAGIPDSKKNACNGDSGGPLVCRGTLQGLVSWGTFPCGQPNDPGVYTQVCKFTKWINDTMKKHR
ADAM10 ctr – counter-screen for ADAM17 exosite inhibitors: inhibitors of human ADAM10; shares compounds with ADAM17 inh; recombinant ADAM10, EDANS/DABCYL FRET peptide cleavage, 3 h; inhibition, % at 6.95 µM; actives 47% (n = 2,900); AID 743256;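 active = mean inhibition over the triplicate runs exceeds the activity threshold set in the earlier primary screen, cut at about 20% in these data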
ADAM17 confirm – confirmation of inhibitors of human ADAM17; recombinant ADAM17, EDANS/DABCYL QFRET peptide cleavage; AID 743257; actives 65% (n = 2,900); shares compounds with ADAM17 inh; inhibition, % at 6.95 µM;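 active = mean inhibition across replicates above the hit cutoff set in the primary screen, cut at about 8.5% in these data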
Of the large screens only hits and unclear results are named; the others gave an inactive call (follow-up assays come after a bar, where shown). This is a sample that favours compounds with a hit; in the whole collection about 2.9% have one here.

CN1CC(c2ccccc2Cl)C2(COc3ccccc3C2=O)C12C(=O)Nc1ccccc12 (stereo unspecified)	ADAM17 inh 8.9 | ADAM10 ctr 43.6 | ADAM17 confirm 25.1
Cc1ccc(C(=O)NC(=S)/C=C2\N(C)c3ccccc3C2(C)C)cc1	ADAM17 inh 17.5 | ADAM10 ctr 26.5 | ADAM17 confirm 13.4
Cc1ccc(C(=O)COc2ccc3ccc(=O)oc3c2)cc1	none
CNc1c(C(=O)O)ccc2c1C(=O)c1ccccc1C2=O	none
Cc1onc(-c2ccccc2)c1C(=O)Nc1ccc(Cl)c(S(=O)(=O)N2CCOCC2)c1	ADAM17 inh 11 | ADAM10 ctr inactive | ADAM17 confirm inactive
OC(c1ccc(F)cc1)c1nc(-c2cccc(C(F)(F)F)c2)cs1 (stereo unspecified)	none
O=C(COc1ccccc1Cl)Nc1nnc(S(=O)(=O)N2CCCCCC2)s1	none
C[C@]12C(=O)N(c3ccc(C(F)(F)F)cc3)C(=O)N1[C@@H]1c3ccccc3OC[C@@H]1[C@H]2c1ccccc1	none
O=C(NC(Nc1nc2ccc([N+](=O)[O-])cc2s1)(C(F)(F)F)C(F)(F)F)c1ccccc1Cl	ADAM17 inh 11 | ADAM10 ctr 22 | ADAM17 confirm 13
CC(C)(C)c1cc[n+](-c2[nH]c(=O)sc2/C=N/NC([S-])=Nc2ccccc2)cc1	none
COc1ccc(-c2cc(=O)c3cc(OC)ccc3o2)cc1	none
O=c1[nH][nH]c(-c2ccccc2)c1C=Nc1ccc(C(F)(F)F)cc1	ADAM17 inh 13 | ADAM10 ctr inactive | ADAM17 confirm inactive
CCOc1ccc(NS(=O)(=O)c2ccc3c(c2)CCN3C(=O)CCC(=O)O)cc1	ADAM17 inh 9.8 | ADAM10 ctr inactive | ADAM17 confirm inactive
Cc1c(-c2ccccc2)c(=O)oc2ccc(O)cc12	none
CCN(CCNC(=O)Nc1ccc(Cl)cc1)c1ccccc1	ADAM17 inh 9.8 | ADAM10 ctr 37 | ADAM17 confirm 19
Cc1onc(-c2ccccc2Cl)c1C(=O)Nc1cccc(S(=O)(=O)N2CCOCC2)c1	none
COC(=O)c1cc2nc(-c3ccccc3)cc(C)n2n1	none
CC(C)CCCCCCNC(=S)Nc1ccc(S(=O)(=O)N2CCOCC2)cc1	ADAM17 inh 9.0 | ADAM10 ctr 47 | ADAM17 confirm 23
COC(=O)[C@@]12C[C@@H](CC(=O)NCc3ccccc3)C(=O)N(Cc3cccc4ccccc34)C1=CCC(C)(C)C2	ADAM17 inh 9.1 | ADAM10 ctr inactive | ADAM17 confirm inactive
COc1cccc(OC)c1C(=O)Nc1cccc(-c2nc3ccccc3[nH]2)c1	ADAM17 inh 8.7 | ADAM10 ctr inactive | ADAM17 confirm inactive
CCOc1cc(/C=N/NC(=O)COc2ccc(Cl)cc2)ccc1OS(=O)(=O)c1ccccc1	ADAM17 inh 14 | ADAM10 ctr 37 | ADAM17 confirm 17
CCN1CCN(c2cc(C)c3cc(NC(=O)c4cc(OC)cc(OC)c4)ccc3n2)CC1	none
CCN(CC)c1ccc(NC(=O)/C=C/c2cc(Br)ccc2OC)cc1	ADAM17 inh 10.2 | ADAM10 ctr 27.4 | ADAM17 confirm 19.6
O=C(CN1C(=O)NC2(CCCCCCC2)C1=O)Nc1cccc(Br)c1	ADAM17 inh 9.4 | ADAM10 ctr 20 | ADAM17 confirm 12
CCn1cc(CNC(=O)C2CCC(=O)N(CCc3cccc(F)c3)C2)cn1 (stereo unspecified)	none
O=C(c1ccco1)N1CCN(c2ccccc2F)CC1	none
O=C(Nc1nc(-c2ccccn2)cs1)c1cccc(S(=O)(=O)N2CCOCC2)c1	none
COc1nnc(-c2ccc(C(=O)N3C[C@@H]4C[C@H](C3)c3cccc(=O)n3C4)cc2)c2ccccc12	ADAM17 inh 9.6 | ADAM10 ctr inactive | ADAM17 confirm inactive
Cc1ccc(C(=O)n2c3ccccc3c3ccccc32)cc1	none
COc1ccc(Cn2nnnc2CN(CCCN2CCOCC2)Cc2cc3cc(OC)ccc3[nH]c2=O)cc1	none
CC(=O)Oc1ccc([N+](=O)[O-])cc1N1C(=O)c2ccccc2C1=O	ADAM17 inh 9.8, PLC-beta3 inh 12, PLCg1 inh 12 | ADAM10 ctr 23 | ADAM17 confirm 13
COc1ccc(NC(=O)c2ccc(S(=O)(=O)N3CCCCC3)cc2)cc1OC	ADAM17 inh 9.0 | ADAM10 ctr inactive | ADAM17 confirm 10
CCOC(=O)C1CCCN(C(=O)/C=C/c2ccc([N+](=O)[O-])cc2)C1 (stereo unspecified)	none
CCOc1cc(CNCCO)cc(Br)c1OCc1ccc(Cl)cc1	ADAM17 inh 12 | ADAM10 ctr inactive | ADAM17 confirm inactive
O=C(COc1ccccc1)NC(NC(=S)Nc1ccccc1C(=O)O)C(Cl)(Cl)Cl (stereo unspecified)	none
CCN(CC)S(=O)(=O)c1ccc(N2CCCC2)c(C(=O)OCC(=O)N2CCCC2)c1	none
Cc1cccc(OCc2nnc(SCC(=O)Nc3cccc(C(=O)N4CCOCC4)c3)n2C)c1C	ADAM17 inh 10.3 | ADAM10 ctr inactive | ADAM17 confirm inactive
COc1ccc(NC(C)C(=O)N/N=C/c2ccccc2OCc2ccc(Br)cc2)cc1 (stereo unspecified)	ADAM17 inh 13.7 | ADAM10 ctr inactive | ADAM17 confirm 20.5
CC(=O)Nc1sc(C)c(C)c1C(=O)OCC(=O)Nc1ccc(S(N)(=O)=O)cc1	none
COc1ccc(Br)cc1/C=C/C(=O)Nc1c(C)cccc1C	ADAM17 inh 9.8 | ADAM10 ctr inactive | ADAM17 confirm inactive
COC[C@H](NS(=O)(=O)c1ccc(Br)cc1F)[C@@H](O)c1ccccc1	ADAM17 inh 9.8 | ADAM10 ctr inactive | ADAM17 confirm 10
COc1ccc(N2CCN(C(=O)CN(c3cccc(Br)c3)S(C)(=O)=O)CC2)cc1	ADAM17 inh 14 | ADAM10 ctr inactive | ADAM17 confirm inactive
Cc1cc(C)c(S(=O)(=O)Nc2ccc3c(c2)CCC3)c(C)c1	ADAM17 inh 13, PLCg1 inh 13 | ADAM10 ctr 26 | ADAM17 confirm 12
COc1ccc(C(=O)COC(=O)C(CCCCN2C(=O)C3C4C=CC(C4)C3C2=O)N2C(=O)C3C4C=CC(C4)C3C2=O)cc1 (stereo unspecified)	ADAM17 inh 9.3 | ADAM10 ctr inactive | ADAM17 confirm inactive
CC(C)C(=O)N1CCN(c2ccc(NC(=O)c3cccs3)cc2Cl)CC1	ADAM17 inh 9.1 | ADAM10 ctr inactive | ADAM17 confirm inactive
COc1cc(NC(=O)c2ccco2)c(OC)cc1NC(=O)CCC(=O)Nc1cccc(C)c1C	none
